Screens deposited in PubChem by several laboratories.
Rows were chosen to be rich in hits. Some 32% of all compounds tested hit in one or more screens of this group.
CYP2C9 act = activators of human CYP2C9 | P11712 | recombinant CYP2C9, luciferin-H conversion, luminescence; active compounds read high; factor 1 = untreated enzyme, 0 = blocked | activation factor at 5 µM | 96,000 tested, 1.4% active;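 active = activation factor of 2 or more for CYP2C9 at a 5 µM dose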;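 also: 0 = sulfaphenazole-blocked wells and 1 = vehicle-only wells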
Target sequence (P11712 whole entry, looked up): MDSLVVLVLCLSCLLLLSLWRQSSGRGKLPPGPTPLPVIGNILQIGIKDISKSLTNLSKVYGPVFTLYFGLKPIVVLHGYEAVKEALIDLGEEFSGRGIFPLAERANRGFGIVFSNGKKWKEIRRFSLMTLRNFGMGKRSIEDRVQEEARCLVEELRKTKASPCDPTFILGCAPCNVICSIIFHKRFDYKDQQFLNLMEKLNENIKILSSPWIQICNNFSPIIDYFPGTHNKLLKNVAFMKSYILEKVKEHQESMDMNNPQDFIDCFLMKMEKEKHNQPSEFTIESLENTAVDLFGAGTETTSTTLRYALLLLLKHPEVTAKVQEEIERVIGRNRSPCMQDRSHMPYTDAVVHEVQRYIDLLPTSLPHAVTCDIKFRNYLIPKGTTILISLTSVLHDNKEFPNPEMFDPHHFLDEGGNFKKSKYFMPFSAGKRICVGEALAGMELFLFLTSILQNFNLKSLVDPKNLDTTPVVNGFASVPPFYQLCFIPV
CYP2C19 inhib = human CYP2C19 inhibition. CYP2C19 Supersomes, luciferin-H EGE luminescence, 30 min. inhibition, % at 5 µM. 96,000 tested, 21% active;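 active = CYP2C19 inhibition above a set limit at 5 µM in the primary screen, cut at about 50% in these data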;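 also: plate controls were negative control wells for no effect and 2.5 mM tranylcypromine positive control for full effect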
PostGolgi ctrl = yeast control strain growth, post-Golgi counter-screen. efflux-deficient yeast background strain, growth absorbance A615, 16 h. 98,000 tested, 5% active. AID 738. inhibition, % at 10 µM
CYP2C19 activ = cytochrome P450 2C19 (human) activation | P33261 | recombinant CYP2C19, luciferin-H EGE luminescence; active compounds read high; 0 = fully inhibited enzyme, 1 = untreated enzyme | activation factor at 5 µM | 96,000 tested, under 10 active | AID 1025;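 active = activation factor of at least 2 at 5 µM in the primary screen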;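 also: 0 = wells with 2.5 mM tranylcypromine and 1 = vehicle-only wells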
PostGolgi yeast = growth inhibition of a yeast mutant, post-Golgi transport screen; post-Golgi transport phenotypic cell assay; inhibition, % at 10 µM; 98,000 tested, 0.9% active; AID 739;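 also: yeast cells grown in 1536-well plates; yeast grown about 18 h at 30C before absorbance read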
CYP2C9 inhib = inhibitors of human CYP2C9; P11712; CYP2C9 Supersomes, luciferin-H conversion, luminescence; inhibition, % at 5 µM; 96,000 tested, 20% active; AID 777;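 active = blocking of liver enzyme CYP2C9 beyond about 50% at 5 µM, limit read from the data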
* hit, by the source's call; . = no result given. Rule as the data show it, unless noted: active = inhibition above about 30%; inactive = the rest.

SMILES	CYP2C9 act	CYP2C19 inhib	PostGolgi ctrl	CYP2C19 activ	PostGolgi yeast	CYP2C9 inhib
Cc1c(NC(=S)/C=C2\N(C)c3ccccc3C2(C)C)c(=O)n(-c2ccccc2)n1C	1.9	65*	3	0.4	-3	-93
Cn1c(SCc2ccccc2)nnc1-c1cccs1	1.1	41	7	0.6	-1	-8
O=C(CN1CCCCC1)Nc1ccc(S(=O)(=O)NC2CCCCC2)cc1	0.3	47	6	0.5	-5	72*
CC1=C(C(=O)OC(C)(C)C)C(c2ccco2)C(C#N)=C(N)O1 (stereo not drawn)	0.5	93*	4	0.1	-6	52*
O=C(Nc1nnc(SCc2ccccc2)s1)c1cc2c(s1)CCCC2	0.6	22	5	0.8	7	38
O=C(Cc1cccs1)Nc1nc2ccccc2s1	0.5	56*	30*	0.4	-3	50
O=C(CCSc1ccc(Cl)cc1)N1CCN(c2ncccn2)CC1	0.4	25	6	0.7	14	65*
Cc1ccc(-c2nn3nnnc3c3ccccc23)cc1	1	12	0	0.9	-3	-2
C/C(N)=C(/C#N)C(=O)CSc1nnc(NC(C)C)s1	0.7	56*	8	0.4	-4	31
CCOc1ccc(Br)cc1/C=N/NC(=O)c1ccncc1	0.2	91*	0	0.1	0	83*
Cc1ccc(CC(CC(=O)O)C(=O)NC2CCCCC2)cc1 (stereo not drawn)	1	6	1	0.9	-2	2
CCn1c(=O)cc(OCC(=O)Nc2cc(C)ccn2)c2ccccc21	.	.	2	.	-1	.
O=C(Cn1nc(-c2ccccc2F)ccc1=O)NCc1ccc2c(c1)OCO2	0.4	72*	2	0.3	2	56*
CCN(CC)S(=O)(=O)c1ccc(NC(=O)CSc2cccc[n+]2[O-])cc1	0.7	-15	2	1.2	-1	32
Oc1ccc2ccccc2c1C1Nc2cccc3cccc(c23)N1	0.3	25	37*	0.8	-2	72*
O=C(CCl)N(c1ccccc1)c1c[nH]c2ccccc12	0.1	44	18	0.6	17	95*
Cc1cccc(NC(=O)CCOc2ccccc2)c1	1.5	49	-5	0.5	-1	-47
CC(C)c1nc2sc3c(SCC(=O)NCc4ccco4)ncnc3c2c2c1CCC2	0.3	59*	0	0.4	-1	70*
C=CCn1c(=O)c2ccccc2n2c(SCc3csc(-c4ccccc4)n3)nnc12	0.7	29	25	0.7	-3	25
CCOC(=O)c1c(NC(=O)CSc2nnc(CNc3ccc(F)cc3)o2)sc(C(C)=O)c1C	0.1	89*	12	0.1	-9	94*
CCOc1cc(/C=N/NC(=O)c2ccncc2)ccc1OC(=O)c1ccc([N+](=O)[O-])cc1	0.9	-3	1	1	-8	9
COc1ccc(CC(=O)Nc2oc(-c3ccccc3)c(-c3ccccc3)c2C#N)cc1OC	.	.	-4	.	-8	.
CCN(C(=O)c1ccnc(C(C)(C)C)c1)c1ccccc1	0.6	61*	2	0.4	-9	45
O=C(CSc1nc(O)c(Cc2ccccc2)c(=O)[nH]1)Nc1ccccc1	0.9	0	11	1	-2	8
Cc1cc2c3c(c1)C1(SCC(=O)N1c1ccc(F)cc1)C(=O)N3C(C)(C)CC2C (stereo not drawn)	0.6	38	33*	0.6	11	39
SMILES	CYP2C9 act	CYP2C19 inhib	PostGolgi ctrl	CYP2C19 activ	PostGolgi yeast	CYP2C9 inhib
COC(=O)CSc1nnc([C@H](Cc2ccccc2)NC(=O)OC(C)(C)C)o1	1	12	2	0.9	4	2
COCc1cc(C)nc(SCC(=O)Nc2cccc3cccnc23)c1C#N	0.8	-18	8	1.2	-5	16
Cc1sc2nc(SCC(=O)NCc3ccco3)n(C)c(=O)c2c1C	0.7	28	-4	0.7	1	34
CC(C)c1nc2ccccc2n1CCC(=O)O	1.4	-38	0	1.4	5	-36
CCCCOc1ccc(C(=O)NC)cc1	0.9	22	-4	0.8	-8	12
N#Cc1cc(-c2ccccc2)nn1-c1ccccc1	0.6	3	11	1	-8	36
N#Cc1cn(CCOc2ccccc2F)c2ccccc12	0	98*	58*	0	-3	100*
Cc1cc(NC(=O)CSc2ccc3nnc(-c4cccs4)n3n2)no1	0.2	14	4	0.9	11	75*
O=C(COc1ccc(-n2cnnn2)cc1)NC1CCCCC1	0.7	38	.	0.6	.	26
COc1ccccc1CNC(=O)C1CCN(S(=O)(=O)c2cccc3cccnc23)CC1	2.5*	64*	21	0.4	-2	-154
CC(C)(C)NC(=O)c1ccncc1	1.1	-17	3	1.2	3	-8
CCn1cnc2cc(NCc3ccncc3)ccc21	0.4	49	26	0.5	3	62*
COC(=O)c1c(C(=O)OC)c(-c2ccc(Cl)c(Cl)c2)n2c1CCC2	0.6	21	36*	0.8	1	37
O=C(NCc1ccccc1)c1cc(-c2cccs2)on1	1.3	28	6	0.7	-4	-29
CN1CCN(C(=O)c2ccc(-n3cccc3)cc2)CC1	0.6	0	7	1	13	42
COC(=O)c1ccc(C(=O)OC)c(NC(=O)c2cnc3n(c2=O)CCS3)c1	.	.	-4	.	5	.
CC1(C)CN(c2ccccc2)N(Cc2ccc(F)cc2)C1=O	0.9	60*	0	0.4	-2	13
CC(C)(C)c1ccc(C(=O)c2c[nH]c(C(=O)NCCCN3CCOCC3)c2)cc1	1	8	13	0.9	-16	-1
COc1ccc(-c2nnc(SCc3nnc(-c4ccc(Cl)cc4)o3)n2-c2ccccc2)cc1	0.5	36	20	0.6	-2	54*
Cc1c(C(=O)N2CCOCC2)sc2ncn(CC(=O)N3CCC(C)CC3)c(=O)c12	1	0	-8	1	-9	-1
O=C(NCc1ccco1)C1CCN(S(=O)(=O)c2cccc3cccnc23)CC1	1.4	38	-2	0.6	3	-39
CN1C(=O)c2c(sc3c2CCCC3)NC1c1ccccc1O (stereo not drawn)	0.1	74*	1	0.3	2	87*
O=C(CCCCCN1C(=O)c2ccccc2C1=O)Nc1ccc(S(=O)(=O)N2CCCCC2)cc1	0.2	26	8	0.7	2	83*
